The structures appear in SMILES notation. Among all 340,000 compounds or so, about 3,300 (0.97%) were called active. About 9% were inconclusive and are not listed. Calls follow the shape of the dose curve; as a rule, active = well fitted inhibition curve with a large enough effect; inconclusive = small, poorly fitted or top-dose-only effect, or effect the other way; inactive = flat fitted curve, though single readings scatter. The list shows a part of the results.
Potency is read from the fitted curve at half-maximal effect.

A short description of the assay: qHTS Assay for Modulators of miRNAs and/or Inhibitors of miR-21. Also: nearly all actives have a fitted effect of over 55% in size. As to conditions: HeLa miR-21-FLuc reporter, luciferase luminescence, 48 h; actives lower the signal. A digest of the protocol: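 Using DMEM plus 10% FBS, HeLa miR-21-FLuc cells are incubated with test compounds (final up to about 40uM) for 48 hours; firefly luciferase signal is then imaged following reagent-mediated lysis.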
In general terms: qHTS replaces the single test concentration by a dilution series.
As to `c1ccc(CCSc2nccn2-c2ccccc2)cc1`, the Potency is 1.85 µM (active).

Regarding `COCCCNC(=O)COc1ccc(Br)cc1Cl`, the Potency was 10.4 µM (active).

`Cc1ccc(-c2nc3cccnc3s2)cc1NS(C)(=O)=O`: the Potency was 4.14 µM (active).

For `CCc1ccc(OCc2ccc(C(=O)OC)o2)cc1`, the Potency was 5.21 µM (active).

Take `CCOC(=O)c1c(C)[nH]c2cc(Br)c(O)cc12`: the Potency is 16.5 µM (active).

As to `COc1ccccc1NC(=O)c1ccc2nsnc2c1`, the Potency is 7.36 µM (active).

Take `CC(C)(CO)NC(=O)c1ccc2c(c1)C(=O)c1ccccc1-2`: the Potency is 5.21 µM (active).

`Cc1cc(C)c(C#N)c(SCC(=O)Nc2ccc3c(c2)OCO3)n1`: the Potency is 3.29 µM (active).

`Cc1ccccc1OCCSc1nnc(C)n1-c1ccccc1`: the Potency is 14.7 µM (active).

For the compound `Nc1ccc2oc(-c3ccccc3Cl)cc(=O)c2c1O`, the Potency was 6.56 µM (active).

As for `CCOC(=O)N/N=C/c1c(C)nn(-c2ccccc2Cl)c1Cl`, the Potency is 7.36 µM (active).

For the compound `Cc1cccc(NC(=O)/C(C#N)=C/c2ccco2)c1`, the Potency is 4.14 µM (active).

With `Cc1ccc(OC(=O)COc2ccccc2C)c(-n2nc3ccccc3n2)c1`, the Potency is 4.14 µM (active).

Consider `COCC(C)N=C1NN=C(c2c[nH]c3ccccc23)CS1` (centres undefined), for which the Potency is 6.56 µM (active).

Turning to `COc1cc(C2NC(=O)c3c(sc4c3CCN(C)C4)N2)ccc1OC(=O)c1ccccc1` (centres undefined), the Potency was 13.1 µM (active).

On to `CCOC(=O)c1cc(-c2ccccc2)sc1N`, for which the Potency was 18.5 µM (active).

Consider `CC(=O)c1ccc(NC(=O)c2ccc(C)c(Br)c2)cc1`, for which the Potency was 0.826 µM (active).

As to `O=C(Nc1ncc(Cc2cccc(Cl)c2Cl)s1)C1CCCO1` (centres undefined), the Potency was 7.36 µM (active).

In the case of `Cc1cc(NC(=S)Nc2ccc(C)c(Cl)c2)n[nH]1`, the Potency was 7.36 µM (active).

On to `S=C1c2ccccc2CN1c1ccccc1`, for which the Potency was 9.27 µM (active).

In the case of `CCn1c(O)c(N=Nc2ccc3ccccc3n2)c2ccccc21`, the Potency was 1.04 µM (active).

As to `CCOC(=O)c1ccc2ncc(-c3ccccc3)nc2c1`, the Potency was 1.85 µM (active).

Consider `CCOC(=O)c1c(C)[nH]c(C(=O)OCc2ccccc2F)c1C`, for which the Potency was 0.414 µM (active).

On to `C/C(=N\O)c1sc(-c2ccccc2)nc1C`, for which the Potency is 1.85 µM (active).

For `COc1ccc(/C(N)=N/OC(=O)CSc2ccccc2)cc1OC`, the Potency was 8.26 µM (active).

For the compound `Fc1ccc(/C=C/c2nnc(-c3cccs3)o2)cc1`, the Potency is 2.07 µM (active).

As for `CCc1ccc(N2C(=O)Cc3c2nc(N)c(C#N)c3N)cc1`, the Potency is 16.5 µM (active).

For `COC(=O)c1c(-c2ccncc2)csc1NC(=O)c1ccoc1C`, the Potency is 1.85 µM (active).

For the compound `O=C(Nc1ccccc1[N+](=O)[O-])C1COc2ccccc2O1` (centres undefined), the Potency was 3.29 µM (active).

As to `CCN1CCN(Cc2ccc(NC(=O)Nc3ccc(SC)cc3)cc2)CC1`, the Potency is 14.7 µM (active).

As for `COc1ccc(-n2ncc3c(N4CCCc5ccccc54)ncnc32)cc1`, the Potency was 0.414 µM (active).

As for `CCc1ccc(OCC(=O)N2CCc3ccccc32)cc1`, the Potency was 4.65 µM (active).

For the compound `Fc1ccc(-n2c(-c3ccc4c(c3)OCO4)n[nH]c2=S)cc1Cl`, the Potency is 16.5 µM (active).

Turning to `CCCn1c(SCc2nc3ccccc3s2)n[nH]c1=O`, the Potency is 6.56 µM (active).

For `N#Cc1c(-n2ncnc2-c2ccc(F)cc2)sc2c1CCCCC2`, the Potency was 3.69 µM (active).

For the compound `CN(Cc1ccsc1)C(=O)CCc1nnc(CCCc2ccccc2)o1`, the Potency was 11.7 µM (active).

`CCCCOc1ccc(-c2csc(N)n2)cc1[N+](=O)[O-]`: the Potency is 1.47 µM (active).

On to `O=C(O)c1ccccc1C(=O)NNc1cccc(Cl)n1`, for which the Potency is 5.85 µM (active).

In the case of `Cc1c(/C=C/C(=O)c2ccccc2O)cnn1C`, the Potency was 3.69 µM (active).

For `CCn1c(C)nc2cc(C(=O)NNC(=S)Nc3ccccc3OC)ccc21`, the Potency was 14.7 µM (active).

In the case of `COC(=O)c1c(-c2cccnc2)csc1NC(=O)c1cc(C)on1`, the Potency was 2.07 µM (active).

As for `O=[N+]([O-])c1ncccc1OCc1ccc(Cl)c(Cl)c1`, the Potency was 7.36 µM (active).

`CCn1c(/C=C/c2c[nH]c3ccccc23)nc2ccccc2c1=O`: the Potency was 0.414 µM (active).

For `O=C(Nc1ccc(F)cc1)/C(Cl)=C/c1ccccc1`, the Potency is 1.31 µM (active).

Regarding `COC(=O)c1cc2c(ccn2-c2ccc(F)cc2)n1Cc1ccc(OC(C)=O)cc1`, the Potency is 18.5 µM (active).

Consider `CN(C)c1ncnc2sc(-c3ccccc3)cc12`, for which the Potency is 14.7 µM (active).

In the case of `COCCCN(C(C)=O)c1nc(-c2ccccc2)cs1`, the Potency was 6.56 µM (active).

In the case of `O=S1(=O)CCN2C(=N1)Sc1c2ccc2c1CCCC2`, the Potency was 13.1 µM (active).

On to `O=C(Nc1ccc(NC(=O)c2cccs2)cc1)c1ccco1`, for which the Potency is 8.26 µM (active).

For `COC(=O)Nc1ccc2c(c1)ncn2C1CCCCC1`, the Potency is 18.5 µM (active).

Take `CC1=NN(C(=O)c2ccoc2C)C(O)(C(F)(F)F)C1` (centres undefined): the Potency is 10.4 µM (active).

Regarding `C/C(=N\Nc1ccc(Cl)c(C(=O)O)c1)c1cccc([N+](=O)[O-])c1`, the Potency was 13.1 µM (active).

Turning to `Cc1ccc(OC(=O)c2cccc(S(=O)(=O)N(C)C)c2)c(-n2nc3ccccc3n2)c1`, the Potency was 5.85 µM (active).

Take `C=CCn1c(C)nc2c(sc3nc4c(cc32)COC(C)(C)C4)c1=O`: the Potency was 0.656 µM (active).

Take `Cc1cc(Cl)c2oc(C(=O)N3CCN(C(=O)c4ccco4)CC3)c(C)c2c1`: the Potency is 14.7 µM (active).

In the case of `Cc1cc(O)cc2c(=O)c3ccccc3sc12`, the Potency is 16.5 µM (active).

Turning to `Cc1csc(NC(=S)NC(=O)c2ccccc2)n1`, the Potency was 1.31 µM (active).

Take `CC1SCC(NC(=O)c2ccc(Cl)cc2)CS1` (centres undefined): the Potency is 16.5 µM (active).

With `Oc1cccc(-c2nc3ccc4ccccc4c3c3c2CCC3)c1`, the Potency was 5.21 µM (active).

As for `CNc1nc(N2CCc3ccccc32)ncc1F`, the Potency is 1.85 µM (active).

On to `CN(C(=O)c1cc(-c2ccccc2)on1)C1CCCCC1`, for which the Potency is 2.07 µM (active).

For the compound `Cc1nnc(SCc2ccccc2)c2cc3sccc3n12`, the Potency was 14.7 µM (active).

For the compound `O=C(NC1CCCC1)c1cc(-c2cccs2)on1`, the Potency is 2.33 µM (active).

Regarding `Cn1c(NC(=O)CCC2CCCCC2)cc(=O)n(C)c1=O`, the Potency was 1.17 µM (active).

On to `CCOC(=O)c1ccc(NC(=O)c2oc3ccc4c(c3c2C)C(=O)CC(C)(CC)O4)cc1` (centres undefined), for which the Potency is 0.208 µM (active).

With `COc1ccc(CCc2nnc(CCC(=O)NCc3cc(C(C)C)no3)o2)cc1`, the Potency was 14.7 µM (active).

On to `C#CCNC(=O)/C=C/c1ccc(OC)cc1`, for which the Potency is 13.1 µM (active).

For `Cc1c(C(=O)OC2CCCC2C)[nH]c2c1C(=O)CCC2` (centres undefined), the Potency was 6.56 µM (active).

With `c1ccc2c(c1)CCN(C1=Nc3cccc4cccc1c34)C2`, the Potency was 18.5 µM (active).

In the case of `c1ccc(CSCc2nc3ccccc3[nH]2)cc1`, the Potency is 7.36 µM (active).

Turning to `O=C(c1ccc(F)cc1)N1CCC(c2ccccc2)C1` (centres undefined), the Potency is 7.36 µM (active).

As to `O=C(COC(=O)c1cccs1)c1ccc2c(c1)OCCO2`, the Potency is 3.69 µM (active).

With `Cc1ccc2oc(-c3ccc(C)c(NC(=S)NC(=O)c4cccs4)c3)nc2c1`, the Potency was 0.521 µM (active).

Turning to `O=C(/C=C\c1ccco1)c1ccc(NC(=O)c2ccco2)cc1`, the Potency was 13.1 µM (active).

As to `CC(C)(C)Nc1nc(-c2ccc3c(c2)CCN3C(=O)C2CC2)cs1`, the Potency was 1.47 µM (active).

On to `COc1ccc(Nc2nc(N)nc(CSC(=S)N3CCOCC3)n2)cc1`, for which the Potency was 16.5 µM (active).

On to `Cc1ccc(OCC(=O)Nc2ccon2)c([N+](=O)[O-])c1`, for which the Potency is 6.56 µM (active).

Turning to `O=C(NCc1ccccc1)C(=O)Nc1cccc(C(=O)O)c1`, the Potency was 0.185 µM (active).

With `O=C(Cc1cccs1)N/N=C/C=C/c1ccccc1[N+](=O)[O-]`, the Potency is 6.56 µM (active).

On to `Cc1ccc(NC(=O)Nc2ccc3c(c2)nc(C)n3C)cc1C`, for which the Potency is 1.17 µM (active).

Consider `O=C(Nc1nc2ccccc2s1)Nc1ccc(F)cc1F`, for which the Potency is 0.736 µM (active).

Consider `Cc1ccc(CNc2ccc3c(c2)ncn3C)cc1`, for which the Potency is 3.29 µM (active).

Turning to `O=C(NCCCN1CCOCC1)c1cc(-c2ccccc2)on1`, the Potency is 18.5 µM (active).

As for `CC(=O)c1ccc(NC(=O)/C(Cl)=C/c2ccccc2)cc1`, the Potency is 5.21 µM (active).

Regarding `O=C(N/N=C/C(Cl)=C\c1ccccc1)c1cccs1`, the Potency was 1.85 µM (active).

Regarding `O=C(O)C(=O)/C(=C\c1ccsc1)c1ccc2ccccc2n1`, the Potency was 1.47 µM (active).

Turning to `Oc1ccc(/C=N/Nc2ccc(Cl)nn2)cc1O`, the Potency was 13.1 µM (active).

As to `COc1ccc(C2=NN(C(C)=O)C(c3cccs3)C2)cc1OC` (centres undefined), the Potency was 8.26 µM (active).

For `Cc1ccc2oc(-c3ccc(C)c(NC(=O)/C=C/c4ccc(Cl)cc4)c3)nc2c1`, the Potency is 3.69 µM (active).

`Cc1ccc(C2=N/C(=C\N3CCCCC3)C(=O)O2)cc1`: the Potency was 1.65 µM (active).

With `CCC(=O)Nc1ccc2c(c1)ncn2-c1ccccc1`, the Potency was 7.36 µM (active).

In the case of `O=[N+]([O-])c1cccc2ccc(/C=C/c3ccc(F)cc3)nc12`, the Potency is 7.36 µM (active).

In the case of `Cn1cc([N+](=O)[O-])c(C(=O)Nc2ccc(-c3nc4ccccc4o3)cc2)n1`, the Potency is 7.36 µM (active).

Turning to `Cc1ccc2nc(-c3ccc(NS(=O)(=O)c4ccc(F)cc4)cc3)sc2c1`, the Potency is 6.56 µM (active).

For the compound `COC(=O)c1ccc(COc2ccc3c(c2)CCC3)o1`, the Potency was 5.21 µM (active).

For `O=c1c2ccccc2nnn1COc1cccc2ccccc12`, the Potency was 14.7 µM (active).

Consider `CCOC(=O)C1=NN(c2ccc(Cl)cc2)C(=O)C1`, for which the Potency is 6.56 µM (active).

As to `C/C(=C\C(=O)c1ccc(C)cc1)Nc1cccc(O)c1`, the Potency was 3.29 µM (active).

As to `C/C(=N/Nc1ccc(C(=O)O)cc1)c1ccc(O)c(O)c1O`, the Potency is 18.5 µM (active).

As for `CCN(CC)CCCNc1ncnc2c1cnn2-c1ccc(C)c(C)c1`, the Potency is 6.56 µM (active).

For `O=c1c2ccccc2nnn1COc1cccc(Cl)c1`, the Potency was 13.1 µM (active).

With `COCCn1c(SCc2nc3ccccc3s2)nc2ccccc21`, the Potency is 8.26 µM (active).

Take `COc1ccc(C2=NN(C(C#N)c3ccc(OC)cc3)C(c3ccccc3)C2)cc1` (centres undefined): the Potency was 2.33 µM (active).

As for `Nc1c(-c2ccc3c(c2)OCCO3)oc2ccccc2c1=O`, the Potency was 2.93 µM (active).

Take `O=C(c1ccc(F)cc1)N1CCC(n2nnc3ccccc32)CC1`: the Potency is 5.85 µM (active).

In the case of `COc1ccc(N/C=C/C(=O)c2ccc(Cl)cc2)cc1`, the Potency is 1.04 µM (active).

Regarding `CCC(=O)Nc1ccc2oc(-c3cccnc3)nc2c1`, the Potency was 8.26 µM (active).

With `Cc1c(-c2nsc(NC(=O)c3cccs3)n2)nnn1-c1ccc(Cl)cc1`, the Potency was 2.07 µM (active).

Regarding `COc1ccc(-c2cc(CS(=O)(=O)c3ccccc3)on2)cc1`, the Potency is 4.65 µM (active).

The values are drawn from PubChem BioAssay AID2289 (National Center for Advancing Translational Sciences (NCATS), 2010).
